# PubChem BioAssay (Tox21)
# Records with an inconclusive call do not appear. Values without a mark were called inactive. Activity calls are given as the source filed them. Calls come from the whole dose curve; as a rule, active = well fitted cell-killing curve with a large enough effect in the repeat runs; inconclusive = weak or mixed curves; inactive = flat fitted curve, though single readings scatter.
# Experiment: qHTS RealTime-Glo MT Cell Viability Assay in HepG2 cells - 24 hour (AID 1224867); note: nearly all actives have a fitted effect of over 50% in size
# Settings: RealTime-Glo luminescence; series mostly up to 76.8 µM
# Description: U.S. Tox21 Program National Center for Advancing Translational Sciences [NCATS] NIH Chemical Genomics Center [NCGC] U.S. Environmental Protection Agency [EPA] National Institutes of Environmental Health Sciences [NIEHS] National Toxicology Program [NTP] U.S. Food and Drug Administration [FDA] Tox21 Assay Overview: Measure of cell viability is critical in the cell-base assay. Analysis of cell viability is necessary for the characterization of cell responses to cytotoxic drugs and environmental stress. A RealTime-Glo MT Cell Viability Assay to monitor cell viability in real time of continues cell culture during 40 hours of compound treatment was used to screen Tox21 10K library compounds in HepG2 cells. The RealTime-Glo MT Cell Viability Assay is a nonlytic, homogeneous, bioluminescent method to measure cell viability in real time using a simple, plate-based method. The assay involves adding NanoLuc luciferase and a cell-permeant prosubstrate to cells in culture. Viable cells reduce the proprietary prosubstrate to generate a substrate for NanoLuc luciferase. This substrate diffuses from cells into the surrounding culture medium, where it is rapidly used by the NanoLuc Enzyme to produce a luminescent signal. The signal correlates with the number of viable cells, making the assay well suited for cytotoxicity studies.
# Tox21 Assay Protocol Summary: The mixture of HepG2 cell suspension and reagents were dispensed at 600cells/6 ul/well in 1536-well tissue culture treated black solid bottom plates using a Multidrop dispenser. After the assay plates were incubated at a 37 C/5% CO2 incubator for 5 hours, 23 nL of compounds dissolved in DMSO, positive and negative controls was transferred to the assay plate by a pintool work station. The plates were incubated at 37 C for 40 hours. The luminescence intensity were measured at 0h, 8h, 16h, 24h, 32h and 40h time points using ViewLux plate reader during compound treatment.
# % is set by controls: 0 for no effect and ±100 for the full control effect.
SMILES,outcome,"activity change, negative = cytotoxicity"
C=C[Si](OC)(OC)OC,inactive,–
CC(C)N1C(=O)c2ccccc2C1=O,inactive,–
COc1ccc(NC(C)=O)cc1,inactive,–
COC(=O)CCCC(=O)O,inactive,–
CC(C)COC(=O)C(C)C,inactive,–
Cc1ccc(N)cc1[N+](=O)[O-],inactive,–
C#CC(O)C(CC)CCCC (stereo not given),inactive,–
CC(C)(C)CC(C)(C)N,inactive,–
CC1=CC(C)C(C=O)C(C)C1 (stereo not given),inactive,–
C=C(C)C(=O)OCCC(C)OC(=O)C(=C)C (stereo not given),inactive,–
CC1(C)OC(=O)Nc2ccc(Br)cc21,inactive,–
CCO[Si](C)(OCC)OCC,inactive,–
CC(C=O)Cc1ccc(C(C)C)cc1 (stereo not given),inactive,–
Nc1[nH]c(=O)ncc1F,inactive,–
COC(C(=O)O)c1ccccc1 (stereo not given),inactive,–
C=C(C)C1CC=C(C)C(O)C1 (stereo not given),inactive,–
c1ccc(SCCSc2ccccc2)cc1,inactive,–
CCN1CCCC(OC(=O)C(c2ccccc2)c2ccccc2)C1 (stereo not given),inactive,–
CCn1c(=O)c2c(nc(/C=C/c3ccc(OC)c(OC)c3)n2C)n(CC)c1=O,inactive,–
O=C(O)c1cccc(C(=O)O)n1,inactive,–

SMILES,outcome,"activity change, negative = cytotoxicity"
CCC(=O)c1cccc(Cl)c1,inactive,–
CCCCCCCCCCC1CO1 (stereo not given),inactive,–
NCC[C@H](O)C(=O)N[C@@H]1C[C@H](N)[C@@H](O[C@H]2O[C@H](CN)[C@@H](O)[C@H](O)[C@H]2O)[C@H](O)[C@H]1O[C@H]1O[C@H](CO)[C@@H](O)[C@H](N)[C@H]1O,–,1.55% [at 0.29 µM]
CC(C)c1ccc2oc3nc(N)c(C(=O)O)cc3c(=O)c2c1,inactive,–
CC(C)(C)OC(=O)N1C[C@@H](F)C[C@H]1C(=O)O,inactive,–
O=C(O)c1ccc[n+]([O-])c1,inactive,–
CCCCC=O,inactive,–
N[C@@H](CS)C(=O)O,inactive,–
CC(C)c1cccc(C(C)C)c1N,inactive,–
O=C(O)c1ccccc1-c1ccc(C(F)(F)F)cc1,inactive,–
CCc1cc(S(=O)(=O)O)c2cc(C(C)C)cccc1-2,inactive,–
NC1CCN(c2cccc(Cl)n2)CC1,inactive,–
CCCCCCCCN(C)CCCCCCCC,inactive,–
C1COCCO1,inactive,–
COc1nc(C)nc(N)n1,inactive,–
CO[Si](CCCNCCC[Si](OC)(OC)OC)(OC)OC,inactive,–
COc1ccc(N=[N+]([O-])c2ccc(OC)cc2)cc1,inactive,–
Oc1cc(O)c2c(c1)O[C@H](c1ccc(O)c(O)c1)[C@H](O)C2,inactive,–
CCn1cc(C(=O)O)c(=O)c2cc(F)c(N3CCN(C)CC3)cc21,–,0.0471% [at 15.8 µM]
NS(=O)(=O)c1cc(C2(O)NC(=O)c3ccccc32)ccc1Cl (stereo not given),inactive,–
